From PubChem BioAssay AID651742 (Broad Institute, 2012)
Screen size: about 5,600 compounds; about 780 (14%) were called active. Another 3% or so got no clear call; they are omitted. The list is a sample of the results. Values without a mark were called inactive.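 How the source made its calls: active means mean signal decrease across replicates above about 35% based on untreated-well scatter, with enough replicates individually passing (limit read from the data); inconclusive means no rule stated though some were filed; inactive means the rest.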

Test: cytotoxicity in mouse NIH/3T3 fibroblasts, confirmation, cytotoxicity control for T. cruzi proliferation inhibitor project, cell-based, cherry-pick, single point (AID 651742);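 further: 0% = median of neutral control wells and 100% = median of positive control wells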
Conditions: NIH/3T3 viability, CellTiter-Glo ATP luminescence, 90 h; at 8.35 µM; hits give high values

Row | Structure (SMILES) | cytotoxicity (signal decrease)
1 | COc1ccc(-c2ccc([C@H]3[C@H](CO)N4CCCCN(C(=O)Cc5ccncc5)C[C@@H]34)cc2)cc1 | 17.6%
2 | COc1ccc(C#Cc2ccc([C@H]3[C@H](CO)N4CCCCN(C(=O)Cc5ccccc5)C[C@@H]34)cc2)cc1 | 58.2% (active)
3 | O=C(Cc1cccnc1)N1CCCCN2[C@@H](CO)[C@H](c3ccc(C#CC4CCCC4)cc3)[C@@H]2C1 | 23.3%
4 | C/C=C/c1ccc([C@H]2[C@H](CO)N3CCCCN(C(=O)Cc4ccncc4)C[C@@H]23)cc1 | 11.1%
5 | O=C(Cc1ccccn1)N1CCCCN2[C@@H](CO)[C@@H](c3ccc(C#Cc4ccccc4)cc3)[C@@H]2C1 | 33.5%
